This is an account of results in PubChem BioAssay (NCI).

Among the test systems are DU-145 prostate; K-562 leukemia; MALME-3M melanoma; MDA-MB-231 breast; RXF 393 renal; SF-268 CNS; SF-295 CNS; SF-539 CNS; UACC-257 melanoma; M14 melanoma; HCT-15 colon; HT29 colon; SNB-75 CNS; SNB-19 CNS; U251 CNS; PC-3 prostate; SK-MEL-5 melanoma; UACC-62 melanoma; LOX IMVI melanoma; SK-MEL-28 melanoma.
Holding throughout (experiment): NCI-60 one-dose screen, 48 h (100 = growth as untreated, 0 = no growth, -100 = all killed)
Common to all, as to details: 10 µM unless noted

The panel holds about 83,000 compounds, 20% with a hit somewhere; the sample as a whole holds those more often.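 Single-concentration screen, 48 h exposure, 96-well plates. Endpoint: percent growth. Below 10 = active.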 Unmarked numbers belong to inactive results. Active and inactive are the calls of the source.

For the compound `Cc1cc(NS(=O)(=O)c2ccccc2)c(OS(=O)(=O)c2ccccc2)cc1C`, the growth in the experiment with DU-145 prostate is 120%; with K-562 leukemia, 88.8%; with MALME-3M melanoma it was 113%; in the experiment on MDA-MB-231 breast, 101%; with RXF 393 renal, 111%; in the experiment with SF-268 CNS it was 105%. For the same compound, the growth in the experiment with SF-295 CNS was 113%; in the experiment with SF-539 CNS it was 98.5%; with UACC-257 melanoma it was 109%; in the experiment with M14 melanoma, 96.8%; with HCT-15 colon, 102%; in the experiment on HT29 colon it was 111%. The growth was 89.5% in the experiment on SNB-75 CNS; 98.1% in the experiment with SNB-19 CNS; 99.8% with U251 CNS; 89.7% in the experiment on PC-3 prostate; 102% in the experiment on SK-MEL-5 melanoma; 94% in the experiment with UACC-62 melanoma. Also, the results for the growth in the experiment with LOX IMVI melanoma and in the experiment with SK-MEL-28 melanoma were 99.3% and 112%, respectively.

Consider `CS(=O)(=O)c1ccc(-c2[nH]c3ccc(F)cc3c2/C=N/NC(N)=S)cc1`, for which the growth was 22.1% in the experiment on DU-145 prostate; 6.76% (active) in the experiment with K-562 leukemia; 55.9% with MALME-3M melanoma; 13.7% in the experiment on MDA-MB-231 breast; 1.16% (active) in the experiment with RXF 393 renal; 39.8% in the experiment on SF-268 CNS. The growth is 13.9% in the experiment on SF-295 CNS; -21.2% (active) in the experiment on SF-539 CNS; 63.3% in the experiment with UACC-257 melanoma; 11.6% in the experiment on M14 melanoma; 20.4% in the experiment on HCT-15 colon; 3.14% (active) in the experiment with HT29 colon. Besides, the growth in the experiment with SNB-75 CNS is 22.4%; with SNB-19 CNS, 15.6%; with U251 CNS it was 15.5%; in the experiment with PC-3 prostate, 19.1%; in the experiment on SK-MEL-5 melanoma it was 17.3%; in the experiment with UACC-62 melanoma, 14.7%. The growth in the experiment with LOX IMVI melanoma was 30.1%; with SK-MEL-28 melanoma, 39.5%.

For the compound `N#Cc1c(N)n2c(nc1=Nc1ccc([N+](=O)[O-])cc1)sc1cc(Cl)ccc12`, the growth was 107% with DU-145 prostate; 74.4% in the experiment on K-562 leukemia; 90.6% in the experiment on MALME-3M melanoma; 74.5% with MDA-MB-231 breast; 114% in the experiment on RXF 393 renal; 95.4% with SF-268 CNS. Further, the growth was -4.01% (active) with SF-295 CNS; 107% with SF-539 CNS; 109% with UACC-257 melanoma; 105% with M14 melanoma; 95.9% in the experiment on HCT-15 colon; 99.2% in the experiment on HT29 colon. Further, the growth in the experiment with SNB-75 CNS was 60.9%; with SNB-19 CNS it was 95.7%; with U251 CNS it was 85.8%; in the experiment with PC-3 prostate, 81.8%; in the experiment with SK-MEL-5 melanoma it was 73%; in the experiment on UACC-62 melanoma it was 53.1%. Also, the values for the growth with LOX IMVI melanoma and in the experiment on SK-MEL-28 melanoma were 79.4% and 106%, respectively.

Consider `CN(C)c1ccc2cc(-c3ccc(Cl)c(Cl)c3)c(N)nc2c1`, for which the growth in the experiment with DU-145 prostate was 56.2%; in the experiment with K-562 leukemia, 12.1%; in the experiment with MALME-3M melanoma, 29.8%; in the experiment with MDA-MB-231 breast, 63.1%; in the experiment on RXF 393 renal, 63%; with SF-268 CNS it was 50.1%. Moreover, the growth is 11.9% with SF-295 CNS; 48.5% in the experiment with SF-539 CNS; 21.3% in the experiment on UACC-257 melanoma; 25.5% in the experiment on M14 melanoma; 32.1% with HCT-15 colon; 2.59% (active) with HT29 colon. Also, the growth in the experiment with SNB-75 CNS was 63.3%; in the experiment on SNB-19 CNS it was 63.6%; in the experiment with U251 CNS, 31.1%; in the experiment with PC-3 prostate, 27.6%; with SK-MEL-5 melanoma, -58.8% (active); with UACC-62 melanoma, 57.2%. Moreover, the growth with LOX IMVI melanoma is 20.6%; with SK-MEL-28 melanoma, 47.4%.

Consider `N=C(N)c1ccc(-c2ccc(/C=C/c3ccccc3)s2)cc1`, for which the growth with DU-145 prostate is 1.59% (active); in the experiment with K-562 leukemia, -27.7% (active); with MALME-3M melanoma it was 61.2%; with MDA-MB-231 breast it was -51.5% (active); in the experiment with RXF 393 renal it was 39.2%; in the experiment with SF-268 CNS, 60.7%. For the same compound, the growth is -61.7% (active) in the experiment with SF-295 CNS; 17.2% with SF-539 CNS; 105% in the experiment on UACC-257 melanoma; 31.8% in the experiment on M14 melanoma; -54% (active) in the experiment with HCT-15 colon; -2.42% (active) in the experiment with HT29 colon. Moreover, the growth in the experiment with SNB-75 CNS was 24.3%; in the experiment with SNB-19 CNS it was 24.3%; in the experiment on U251 CNS, -46.6% (active); in the experiment on PC-3 prostate, 52.7%; in the experiment on SK-MEL-5 melanoma, 81.3%; in the experiment on UACC-62 melanoma, 86.2%. Moreover, the growth in the experiment on LOX IMVI melanoma is -82.1% (active); in the experiment with SK-MEL-28 melanoma it was 80.8%.

Turning to `O=C1Nc2ccccc2/C1=N/N=C/c1c[nH]c2ccccc12`, the growth in the experiment on DU-145 prostate is 58.3%; with K-562 leukemia it was 80.2%; with MALME-3M melanoma it was 71.8%; in the experiment with MDA-MB-231 breast, 60%; in the experiment on RXF 393 renal, 57.5%; in the experiment with SF-268 CNS, 65.1%. Moreover, the growth is 95.6% in the experiment with SF-295 CNS; 78% in the experiment on SF-539 CNS; 92.4% in the experiment on UACC-257 melanoma; 59.5% in the experiment with M14 melanoma; 72.2% in the experiment with HCT-15 colon; 80.8% in the experiment with HT29 colon. In addition, the growth was 45.5% with SNB-75 CNS; 88.1% in the experiment with SNB-19 CNS; 73.6% in the experiment with U251 CNS; 81.5% in the experiment on PC-3 prostate; 76.8% in the experiment on SK-MEL-5 melanoma; 38.4% in the experiment on UACC-62 melanoma. Further, the growth in the experiment on LOX IMVI melanoma was 68.4%; in the experiment with SK-MEL-28 melanoma, 96.3%.

As to `C=C(C)[C@@H]1CC[C@]2(C(=O)NCC(=O)O)CC[C@]3(C)[C@H](CC[C@@H]4[C@@]5(C)Cc6c([nH]c7ccccc67)C(C)(C)[C@@H]5CC[C@]43C)[C@@H]12`, the growth in the experiment with DU-145 prostate is 93.5%; in the experiment on K-562 leukemia, 72.4%; with MALME-3M melanoma, 107%; in the experiment on MDA-MB-231 breast, 92%; in the experiment on RXF 393 renal it was 91.2%; with SF-268 CNS, 76.1%. For the same compound, the growth is 56.2% in the experiment on SF-295 CNS; 56.3% in the experiment on SF-539 CNS; 87.1% in the experiment with UACC-257 melanoma; 86.9% with M14 melanoma; 77.5% in the experiment with HCT-15 colon; 88.2% in the experiment on HT29 colon. Further, the growth in the experiment on SNB-75 CNS is 64.2%; with SNB-19 CNS, 71.2%; in the experiment on U251 CNS it was 61.8%; with PC-3 prostate it was 72.6%; in the experiment with SK-MEL-5 melanoma it was 103%; in the experiment with UACC-62 melanoma, 79.7%. Also, the growth in the experiment with LOX IMVI melanoma is 99.1%; in the experiment with SK-MEL-28 melanoma, 92.7%.

As to `Nc1ccn(C2OC(F)(CO)C(O)C2F)c(=O)n1` (stereo not given), the growth in the experiment on DU-145 prostate is 24.6%; with K-562 leukemia it was 69%; in the experiment with MALME-3M melanoma, 57.4%; in the experiment with MDA-MB-231 breast, 93.4%; with RXF 393 renal, 82.4%; in the experiment on SF-268 CNS it was 47.1%. Also, the growth in the experiment with SF-295 CNS was 55.2%; with SF-539 CNS it was 46.9%; with UACC-257 melanoma it was 62.6%; with M14 melanoma, 1.59% (active); in the experiment with HCT-15 colon it was 63.1%; in the experiment with HT29 colon, 48.3%. Besides, the growth in the experiment on SNB-75 CNS was 68.3%; with SNB-19 CNS, 36.8%; in the experiment on U251 CNS, 29.8%; with PC-3 prostate, 50.1%; with SK-MEL-5 melanoma, 47.4%; in the experiment on UACC-62 melanoma it was 49.3%. The growth in the experiment with LOX IMVI melanoma was 73.1%; with SK-MEL-28 melanoma it was 74.3%.
